# Measurements from ChEMBL document CHEMBL1157539, “Thousands of chemical starting points for antimalarial lead identification” (Nature, 2010).
# Experiments:
# Assay type in all cases: functional
# Plasmodium falciparum [1] = test: GSK_TCMDC: Inhibition of Plasmodium falciparum 3D7 in whole red blood cells, using parasite LDH activity as an index of growth. Test compounds present at 2uM
# Plasmodium falciparum [2] = test: GSK_TCMDC: Inhibition of Plasmodium falciparum Dd2 in whole red blood cells, using parasite LDH activity as an index of growth. Test compounds present at 2uM
# HepG2 = test: GSK_TCMDC: Percent inhibition of human HepG2 cell line. Test compounds present at 10uM.
SMILES,Inhibition (Plasmodium falciparum [1]),Inhibition (Plasmodium falciparum [2]),Inhibition (HepG2)
CN1Cc2cc(NC(=O)/C=C/c3ccccc3Cl)ccc2C(C)(C)C1.Cl,99%,96%,12%
Nc1ncc(-c2ccsc2)cc1-c1nc2ccccc2[nH]1,99%,8%,33%
O=C(NCCCCCN1CCC(c2c[nH]c3ccccc23)CC1)Nc1cccc(Br)c1,84%,0%,39%
CN(C)CCN(C)Cc1ccc(-c2ccc3c(Nc4ccc(Oc5ccccn5)cc4)ccnc3c2)o1,100%,100%,16%
CCCCCC(C)N/C(=N/c1cccc(Cl)c1Cl)Nc1ccc(C#N)cc1O (stereo not drawn),100%,98%,28%
CC(=O)N(C)c1cccc(C(=O)Nc2ccc(-c3cccc(-c4nc5cc(C(F)(F)F)ccc5[nH]4)c3)cc2)c1,94%,10%,79%
Cc1ccc(/C=C/C(=O)NC2CCC(N3CCC(c4ccccc4C)CC3)CC2)cc1F (stereo not drawn),96%,18%,51%
O=C(Nc1cc(F)cc(F)c1)N1CCOC(CCN2CCC3(CCc4ccccc43)CC2)(c2ccc(Cl)c(Cl)c2)C1 (stereo not drawn),100%,86%,32%
COc1cc(C=NNc2ccnc3cc(Cl)ccc23)ccc1O,100%,100%,15%
Cc1ccc2[nH]c3c(NCCCN4CCOCC4)ncnc3c2c1,100%,9%,0%
Cl.N#Cc1ccc2c(c1)CCN(CCC1CCC(NC(=O)Nc3ccnc4ccccc34)CC1)C2 (stereo not drawn),100%,77%,38%
